# Compound activity: PubChem BioAssay, National Center for Advancing Translational Sciences (NCATS)
# FUS suppressor: suppressors of FUS proteinopathy in yeast. S. cerevisiae FUS-expressing, growth rescue, OD600, 24 h. Potency, µM (highest dose often 76.6 µM), hits mostly activators. 390,000 tested, 0.24% active. AID 1347120;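 further: plate controls were DMSO vehicle for no effect and reference control for full effect; nearly all actives have a fitted effect of over 55% in size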
#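 Cultures pregrown in 2.5% raffinose medium are shifted to minimal medium containing 2% galactose to express toxic FUS. Compounds are tested at several concentrations. After 24hr at 30C, growth is quantified at 600 nm absorbance.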
# Abeta yeast res: restores growth of yeast expressing A-beta42 peptide; yeast expressing A-beta42, growth rescue, OD600, 48 h; response scale: 0% DMSO, 100% iron-clioquinol control; Potency, µM (highest dose often 46.1 µM), usual class: activators; 410,000 tested, 0.063% active; AID 1347071; further: nearly all actives have a fitted effect of over 55% in size
#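 Yeast A-beta toxicity model in growth medium with pinned compounds, 48 h at 30 C; growth read as absorbance at 600 nm. Normalized to FeCl3/clioquinol equimolar mix (positive) and DMSO (negative).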
# aSyn rescue: rescues yeast growth from alpha-synuclein toxicity. 370,000 tested, 0.14% active. Yeast expressing alpha-synuclein, growth rescue, BacTiter-Glo, 24 h. AID 652106. Potency, µM (top dose mostly 46.1 µM), for the others: at the top dose growth rescue (activation), most hits filed as activators; further: % of control where 0% means no effect; nearly all actives have a fitted effect of over 65% in size
#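 Rescue of yeast growth: cells expressing toxic alpha-synuclein, induced in galactose at OD600 0.02, incubated with compound 24 h at 30 C. ATP luminescence quantified growth; inhibitors of toxicity appear as activators.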
# TDP-43 yeast inh: TDP-43 toxicity inhibition in yeast. TDP-43 expressing yeast growth rescue, BacTiter-Glo, 24 h. Potency, µM (doses to about 46.1 µM), for the others: at the highest dose growth rescue (activation), most hits filed as activators. 410,000 tested, 1.8% active. AID 652104; further: % of control where 0% means no effect; nearly all actives have a fitted effect of over 50% in size
#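 Growth rescue of TDP-43-toxic yeast measured as ATP luminescence (BacTiter-Glo). Cells grown to mid-log in raffinose, induced in galactose at OD600=0.02, exposed to compound 24 hr at 30 deg C.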
# Mito fusion act: mitochondrial division inhibition or fusion activation. S. cerevisiae fusion-defective mutant growth rescue, CellTiterGlo 48 h. Potency, µM (doses to about 46.1 µM), inactives show at the top dose growth rescue (activation), hits mostly activators. 320,000 tested, 0.23% active; further: % of control where 0% means no effect; nearly all actives have a fitted effect of over 45% in size
#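 Read-out: ATP-based luminescence (CellTiterGlo, 10 min ambient) reporting growth of fusion-defective ts yeast after 48 hours at 37C on glycerol/ethanol YPEG medium in the presence of compound.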
# AT treatment: potential ataxia-telangiectasia treatment. AID 485349. 320,000 tested, 0.19% active. F2112 A-T fibroblasts, KAP-1 phosphorylation AlphaLISA; neocarzinostatin DNA damage 30 min before lysis. Potency, µM (doses to about 57.5 µM), inactives show at the top dose activation, usual class: activators; further: % of control where 0% means no effect; nearly all actives have a fitted effect of over 45% in size
#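 hTERT-immortalized A-T patient fibroblasts (F2112), 500 cells/well in OPTI-MEM, 1% FBS, got compounds for 60 min, then NCS for 30 min at 37C. Lysates were then assayed for phospho-KAP-1 by AlphaLISA (anti-pKAP1 donor, anti-KAP1 acceptor beads), 6 hr at 25C.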
# The depositor's hits bear a star; i = inactive; u = inconclusive; x = no result given; [ ] = dose if it differs, or a comment. Sampled rows, rich in hits. Any-hit rate of the full collection: about 2.4%. The call rests on the fitted dose curve; in most records, active means well fitted curve in the direction sought with a large enough effect; inconclusive means small, poorly fitted or top-dose-only effect, or another doubt; inactive means no such curve, though single readings can be large; an effect the other way counts as inactive or inconclusive. Potency means the concentration at half of the fitted maximal effect.
SMILES,FUS suppressor,Abeta yeast res,aSyn rescue,TDP-43 yeast inh,Mito fusion act,AT treatment
CCNc1nc(NCC)n2c(SC(C(=O)Nc3cc(C)ccc3C)c3ccccc3)nnc2n1 (stereo not drawn),32µM*,i,-4%,-8%,-2%,7%
Cc1ccc(C(=O)Nc2nccc(-c3cccs3)n2)cc1,i,i,-1%,13µM*,-2%,1%
N/C(=N\OC(=O)c1ccc(F)cc1)c1cccc([N+](=O)[O-])c1,i,i,-8%,13µM*,1%,1%
CCOc1ccc2nc(N(Cc3cccnc3)C(=O)C3CCCCC3)sc2c1,i,i,x,u,x,x
CC(C)(C)c1ccc(OCC(=O)NNC(=S)NC(=O)c2ccco2)c(Br)c1,x,i,14%,u,-13%,4%
Cc1cccc(Oc2cnn(C(C)(C)C)c(=O)c2Cl)c1,i,i,10%,10µM*,4%,7%
COC(=O)c1ccc(COC(=O)CCS(=O)(=O)c2ccc(C)cc2)cc1,i,i,1%,-9%,0%,0%
CCc1nnc(NC(=O)c2ccc(S(=O)(=O)N3CCCC(C)C3)cc2)o1 (stereo not drawn),i,u,22µM*,u,-3%,-3%
Cc1ccc2c(c1)N(CC(=O)c1cccc(Cl)c1)C(=O)C(C)O2 (stereo not drawn),x,i,10%,25%,0%,4%
Fc1ccccc1NC(=S)Nc1ccc(Br)cc1,i,i,-41%,13µM*,-1%,14%
C[N+](C)(C)c1ccc(/C=C/c2ccnc3ccccc23)cc1,x,x,-38%,x,x,x
COc1ccc(N2CCN(C(=O)CCC(=O)N3CCOc4ccc(Cl)cc43)CC2)cc1,i,i,10%,16µM*,3%,1%
CCc1cccc(C)c1NC(=O)C(CC)Sc1nncn2c1cc1occc12 (stereo not drawn),i,i,x,14µM*,x,x
Cc1c(C(=O)O)cccc1-c1ccc(/C=N/Nc2ccc(Br)cc2)o1,u,i,-54%,-93%,20µM*,19%
OC(c1cc(-c2ccc(C(F)(F)F)cc2)nc(C(F)(F)F)c1)C1CCCCN1 (stereo not drawn),i,i,23%,-15%,-74%,40µM*
CCOC(=O)c1ccc(-n2c(CCC(=O)O)ccc2-c2cccs2)cc1,i,i,20µM*,26%,-6%,-7%
Cc1nc2ccc(NS(=O)(=O)c3ccc(F)c(F)c3F)cc2s1,i,i,u,20µM*,x,0%
O=C1NC(=O)/C(=C/c2ccc3nccnc3c2)S1,x,x,8%,x,9.2µM*,x
CCCCN=C(N)NC(=O)OCc1ccccc1,i,x,x,x,x,x
CC[C@H](CCCCCCCn1ccc2ccccc21)CCC(=O)N(c1ccccc1)c1ccccc1,i,x,x,x,x,x
Cc1onc(-c2ccccc2)c1C(=O)N/N=C/c1ccco1,i,i,12%,0%,-2%,-4%
CCC(=O)N1CCc2cc(S(=O)(=O)N(C)c3cccc(C)c3)ccc21,i,i,x,6%,x,x
CC(C)CCn1c(=O)c2sccc2n2c(CCCC(=O)NCc3ccc(F)cc3)nnc12,i,i,x,18%,x,x
CCC(Oc1ccccc1F)C(=O)N1CCC(c2nc3ccccc3s2)CC1 (stereo not drawn),i,i,x,25µM*,x,x
CCc1ccc(-n2c(CCC(=O)O)ccc2-c2cccs2)cc1,i,i,x,u,x,x
SMILES,FUS suppressor,Abeta yeast res,aSyn rescue,TDP-43 yeast inh,Mito fusion act,AT treatment
Cc1cccc(Cn2c(-c3ccccc3)nc3ccccc32)c1,i,i,x,14µM*,x,x
N=c1oc2c3c4c(cc2cc1C(=O)Nc1ccccc1)CCCN4CCC3,i,i,6%,13%,1%,16µM*
CCOc1ccc(S(=O)(=O)NCCc2csc(-c3ccc(Cl)cc3)n2)cc1,u,i,x,22µM*,x,x
COc1cccc(-c2cc3nc(-c4ccccc4)cc(N4CCN(C(=O)c5ccoc5)CC4)n3n2)c1,u,i,5%,16µM*,x,x
COC(=O)c1cc2oc(C)cc2n1Cc1ccc(Br)cc1F,i,i,x,8%,x,x
COC(=O)[C@]12C[C@H](CC(=O)N3CCOCC3)C(=O)N(CCc3ccc(OC)c(OC)c3)C1=C[C@H](COCc1ccccc1)O[C@@H]2C,i,x,x,x,x,x
CC1=NOC(=O)/C1=C/c1ccc(O)c(Cl)c1,i,i,-8%,18%,1%,-2%
COc1ccc(CNCC#Cc2ccccc2)c(OC)c1,i,x,x,x,x,x
COc1ccc(C2=NN(c3ccccc3)C(c3ccc(OC)c(OC)c3)C2)cc1 (stereo not drawn),i,i,-1%,-19%,1%,u
O=C1[C@@H]2CSC(c3ccc(C(F)(F)F)cc3)N2C(=O)N1c1ccccc1 (stereo partly drawn),i,i,x,13µM*,x,x
O=C(c1ccco1)N1CCC(Oc2cccnc2)CC1,i,x,x,x,x,x
Cc1cc(SCC(=O)O)nc2ccccc12,i,i,5%,26%,0%,0%
COc1ccc(-n2c(SCC(=O)Nc3ccc(Oc4ccccc4)cc3)nnc2-c2cccnc2)cc1,i,x,x,x,x,x
Cc1cc(C2=CC(=O)C[C@H](c3ccc(F)cc3)C2)ccc1F,i,i,8%,22µM*,x,x
c1cnc2c(c1)ccc1cccnc12,i,i,-6%,35µM*,u,3%
COc1ccc(CCNc2cc(C)nc3c(-c4ccc(Cl)cc4)cnn23)cc1OC,u,i,12%,18µM*,29%,8%
Nc1cccc(CCc2nc3cc4ccccc4cc3[nH]2)c1,i,i,0%,2%,20µM*,5%
CCc1nn(C(C)C(=O)N2CCN(c3ccc(OC)cc3)CC2)c(=O)c2cc3occc3n12 (stereo not drawn),i,i,0%,32µM*,-8%,6%
O=C(CCc1nc(-c2ccccc2F)no1)Nc1cccc(C(F)(F)F)c1,i,i,x,6%,x,x
O=C(c1ccc(Br)cc1)N(Cc1ccco1)c1ccccn1,i,i,x,25%,x,x
CC(C)(C)OC(=O)N1CCN(/[N+]([O-])=N/Oc2ccc([N+](=O)[O-])cc2[N+](=O)[O-])CC1,x,x,-59%,x,x,x
